The entries come from a sample that favours hits as a whole.
DT40 TDP1 CPT – qHTS for Inhibitors of human tyrosyl-DNA phosphodiesterase 1 (TDP1): qHTS in cells in presence of CPT | chicken DT40 Tdp1-/-;hTDP1 cells + 20 nM CPT, ATP luminescence, 48 h | actives 12% (n = 420,000) | Potency, µM (titrated, usually from 46.2 µM), without a hit: top-dose activity change, negative = growth inhibition, usual class: inhibitors | AID 686979, 2013; note: potency is the fitted concentration of half-maximal effect; nearly all actives have a fitted effect of over 55% in size
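Chicken DT40 Tdp1-/- cells stably complemented with human TDP1 were seeded at 400 cells/well in medium containing 20 nM camptothecin, exposed to pin-transferred compounds, and grown at 37 °C for at least 48 hr. Viability was read as ATP luminescence.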
IL-1B inflam inh – qHTS for Inhibitors of Inflammasome Signaling: IL-1-beta AlphaLISA Primary Screen. THP-1 LPS/ATP IL-1B secretion, AlphaLISA, 16 h; hits give low values. activity change, % at 57.5 µM. actives 4.7% (n = 360,000). AID 743279, 2014; in the data active = activity change below about -50%; inconclusive = mostly about -30% to -49%
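Secreted IL-1B measured by AlphaLISA bead assay after 16 h compound exposure of THP-1 cells; compounds (final up to 57.5 uM) added 1 h before LPS (250 ng/mL) and ATP (1.25 mM) stimulation; lower signal means less secretion.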
HT1080-NT tox – qHTS for induction of synthetic lethality in tumor cells producing 2HG: qHTS for the HT-1080-NT fibrosarcoma cell line | actives 1.6% (n = 360,000) | Potency, µM (series often up to 46.1 µM), inactives show at the top dose activity, negative = less viability, hits mostly cytotoxic | HT-1080-NT fibrosarcoma viability, CellTiter-Glo ATP luminescence, 48 h;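 note: NT is the 2HG producing partner of a matched IDH1 knockdown line; potency is the fitted concentration of half-maximal effect; 0% = DMSO-treated cells and -100% = media-only wells without cells; nearly all actives have a fitted effect of over 55% in size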
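Compounds were tested in concentration-response format on HT-1080-NT cells for 48 hours at 37 degrees C. Cell viability came from CellTiter-Glo luminescence; curves were classified by r2, response magnitude and activity.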
HT1080 IDH1KD tx – qHTS for induction of synthetic lethality in tumor cells producing 2HG: qHTS for the HT-1080-IDH1KD cell line | AID 686971, 2013 | actives 2% (n = 360,000) | Potency, µM (doses to about 46.1 µM), for inactives: at the highest dose activity, negative = toxicity, most hits filed as cytotoxic | HT-1080 IDH1 knockdown viability, ATP luminescence, 48 h;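 note: potency is the fitted concentration of half-maximal effect; 0% = DMSO wells and -100% = cell-free medium wells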
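After a 2 h attachment period, IDH1KD HT-1080 cells took pin-transferred compound for 48 h at 37 °C; ATP-based luminescence after 10 min room-temperature reagent incubation reported viability.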
DT40 TDP1 no CPT – qHTS for Inhibitors of human tyrosyl-DNA phosphodiesterase 1 (TDP1): qHTS in cells in absence of CPT. DT40 Tdp1-/- hTDP1 cells, no CPT, ATP luminescence, 48 h. Potency, µM (series often up to 46.2 µM), inactives show top-dose activity change, negative = growth inhibition, actives largely listed as inhibitors. actives 15% (n = 420,000); note: potency is the fitted concentration of half-maximal effect; nearly all actives have a fitted effect of over 55% in size
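Cells were dispensed at 400 per well, compounds added by pin tool, plates incubated ≥48 hr at 37 °C, then CellTiter-Glo added for 30 min at room temperature before luminescence reading. Line: DT40 Tdp1-/- complemented with hTDP1; camptothecin omitted.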
12-LOX inh – Primary qHTS assay for inhibitors of human arachidonate 12S-lipoxygenase (ALOX12): Round 2 | Potency, µM (titrated, usually from 108 µM), for the others: at the highest dose activity change, negative = inhibition, hits mostly inhibitors | purified 12hLO, xylenol orange hydroperoxide absorbance | actives 1.1% (n = 580,000) | Polyunsaturated fatty acid lipoxygenase ALOX12 (Homo sapiens), P18054 | AID 1671190, 2021; note: potency is the fitted concentration of half-maximal effect
Target sequence (P18054 whole entry, looked up): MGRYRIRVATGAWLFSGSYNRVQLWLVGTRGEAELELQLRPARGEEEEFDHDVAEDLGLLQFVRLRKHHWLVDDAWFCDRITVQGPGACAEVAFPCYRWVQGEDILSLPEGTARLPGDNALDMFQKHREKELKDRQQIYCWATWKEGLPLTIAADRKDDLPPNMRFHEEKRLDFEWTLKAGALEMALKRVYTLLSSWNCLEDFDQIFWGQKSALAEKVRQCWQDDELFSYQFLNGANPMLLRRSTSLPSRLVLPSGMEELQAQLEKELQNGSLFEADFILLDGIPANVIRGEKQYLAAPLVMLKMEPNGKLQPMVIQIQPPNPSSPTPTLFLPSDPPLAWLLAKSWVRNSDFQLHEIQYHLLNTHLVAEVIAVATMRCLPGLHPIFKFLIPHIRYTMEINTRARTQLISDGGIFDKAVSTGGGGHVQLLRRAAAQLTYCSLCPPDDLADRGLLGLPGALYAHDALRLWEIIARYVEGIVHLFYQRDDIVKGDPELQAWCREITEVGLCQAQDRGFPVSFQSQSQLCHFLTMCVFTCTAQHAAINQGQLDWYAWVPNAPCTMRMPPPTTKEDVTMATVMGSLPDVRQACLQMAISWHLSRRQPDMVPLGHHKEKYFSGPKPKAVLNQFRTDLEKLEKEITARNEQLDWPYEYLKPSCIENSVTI
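Purified human 12hLO (150 nM final) in 25 mM Hepes, 0.01% Triton X-100, pH 7.0 was preincubated 15 min at room temperature with compound. Then 40 uM arachidonic acid was added, 30 min. Hydroperoxide was read by Fe-XO absorbance ratio 573/405 nm.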
* hit, by the source's call; [ ] = dose if it differs, or a comment. Unless noted, calls come from the whole dose curve; as a rule, active = well fitted curve in the direction sought with a large enough effect; inconclusive = small, poorly fitted or top-dose-only effect, or another doubt; inactive = no such curve, though single readings can be large; an effect the other way counts as inactive or inconclusive. Unless noted, % is set by controls: 0 for no effect and ±100 for the full control effect.

What do the screens show for `COc1ccc(C)cc1NC(=O)CN1CCN(S(=O)(=O)c2ccc3ccccc3c2)CC1`?
DT40 TDP1 CPT: 16µM*; IL-1B inflam inh: 0; HT1080-NT tox: 7%; HT1080 IDH1KD tx: -1%; DT40 TDP1 no CPT: 16µM*; 12-LOX inh: -2%

What do the screens show for `O=C(NCc1ccccc1)NC[C@H]1Cn2c(-c3ccc4c(c3)OCO4)cnc2CO1`?
12-LOX inh: 46%[176 µM]

What do the screens show for `O=C(O)c1cccc(COc2ccc(Br)cc2)c1`?
12-LOX inh: -21%

What do the screens show for `Cn1ccnc1/C(=N\NC(=O)c1ccc(O)cc1)c1cccc([N+](=O)[O-])c1`?
DT40 TDP1 CPT: -30%; IL-1B inflam inh: -13; HT1080-NT tox: 4%; HT1080 IDH1KD tx: 0%; DT40 TDP1 no CPT: -11%; 12-LOX inh: 10%

What do the screens show for `CC(C)NC(=O)C1(C)CCN1Cc1ccc(-c2ccccc2)cc1` (stereo not drawn)?
DT40 TDP1 CPT: 12µM*; IL-1B inflam inh: -8; HT1080-NT tox: inconclusive; HT1080 IDH1KD tx: inconclusive; DT40 TDP1 no CPT: 8.2µM*; 12-LOX inh: 5%

What do the screens show for `COc1ccccc1Nc1nc(N2CCOCC2)nc(N2CCOCC2)n1`?
DT40 TDP1 CPT: inconclusive; IL-1B inflam inh: -9; HT1080-NT tox: -2%; HT1080 IDH1KD tx: 0%; DT40 TDP1 no CPT: inconclusive; 12-LOX inh: -16%

How did CO[C@@H]1CO[C@H]2[C@@H]1OC[C@@H]2NC(=S)Nc1ccc(Cl)cc1 do in these assays?
12-LOX inh: 79µM*

How did COc1ccc(C(=O)NCCN2CCC(n3c(=O)[nH]c4ccccc43)CC2)cc1F do in these assays?
DT40 TDP1 CPT: -25%; HT1080-NT tox: -8%; HT1080 IDH1KD tx: 0%; DT40 TDP1 no CPT: -28%; 12-LOX inh: inconclusive

What do the screens show for `O=[N+]([O-])c1cccc(C=NNc2ccc3ccccc3n2)c1O`?
DT40 TDP1 CPT: 5.2µM*; IL-1B inflam inh: 84; HT1080-NT tox: -28%; HT1080 IDH1KD tx: inconclusive; DT40 TDP1 no CPT: 5.8µM*; 12-LOX inh: inconclusive

Results for CCN(CC)C(c1ccc(C)cc1)c1nnnn1C1CCCCC1 (stereo not drawn) ?
DT40 TDP1 CPT: inconclusive; IL-1B inflam inh: -8; HT1080-NT tox: 3%; HT1080 IDH1KD tx: 0%; DT40 TDP1 no CPT: 18µM*; 12-LOX inh: -38%

What do the screens show for `COc1cccc(NC(=O)[C@@H]2C[C@@H](c3cccc(C(F)(F)F)c3)N(Cc3cnn(C)c3)C2)c1`?
12-LOX inh: 17%

Results for COc1cc2nc(N3CCN(C)CC3)nc(NC3CCN(C)CC3)c2cc1OC ?
DT40 TDP1 CPT: 8.9µM*; HT1080-NT tox: -10%; HT1080 IDH1KD tx: -12%; DT40 TDP1 no CPT: 11µM*

How did CCc1ccccc1N(C(=O)c1snc(C(N)=O)c1N)C(C(=O)NCC1CCCO1)c1ccc(C)o1 (stereo not drawn) do in these assays?
DT40 TDP1 CPT: 12µM*; IL-1B inflam inh: -9; HT1080-NT tox: -15%; HT1080 IDH1KD tx: -19%; DT40 TDP1 no CPT: 10µM*; 12-LOX inh: 30%

How did O=C(CSc1nc2ccccc2o1)Nc1nc(-c2ccccc2)c(-c2ccccc2)s1 do in these assays?
DT40 TDP1 CPT: 18µM*; IL-1B inflam inh: 0; HT1080-NT tox: 4%; HT1080 IDH1KD tx: -2%; DT40 TDP1 no CPT: 12µM*; 12-LOX inh: 1%

What do the screens show for `CCN1C(=O)CCN(C2CCCC2)c2nc(Nc3ccc(C(=O)NC4CCN(C)CC4)cc3OC)ncc21`?
DT40 TDP1 CPT: 5.2µM*; IL-1B inflam inh: 52; HT1080-NT tox: inconclusive; HT1080 IDH1KD tx: 21µM*; DT40 TDP1 no CPT: 7.3µM*; 12-LOX inh: inconclusive

Results for COc1cc(/C=C2/SC(=S)N(CC3CCCO3)C2=O)ccc1O (stereo not drawn) ?
DT40 TDP1 CPT: -19%; IL-1B inflam inh: -74*; HT1080-NT tox: -8%; HT1080 IDH1KD tx: 1%; DT40 TDP1 no CPT: inconclusive; 12-LOX inh: -26%

How did COCCN1CC2(CCCN(Cc3ccc4ccn(C)c4c3)C2)CCC1=O (stereo not drawn) do in these assays?
12-LOX inh: -9%

Results for Cc1nn(-c2ccccc2)c(C)c1/C=N/n1c(-c2ccc(Cl)cc2)n[nH]c1=S ?
DT40 TDP1 CPT: inconclusive; IL-1B inflam inh: 22; HT1080-NT tox: -10%; HT1080 IDH1KD tx: -9%; DT40 TDP1 no CPT: 16µM*; 12-LOX inh: inconclusive

How did O=C(NCCc1ccccc1)c1ccc(-c2ccc(F)c(F)c2)c2ccoc12 do in these assays?
DT40 TDP1 CPT: 16µM*; IL-1B inflam inh: 0; HT1080-NT tox: -8%; HT1080 IDH1KD tx: 9%; DT40 TDP1 no CPT: 4.1µM*; 12-LOX inh: 5%

How did COc1ccc(NC(=O)c2c(C)noc2-c2snnc2C)cc1 do in these assays?
DT40 TDP1 CPT: inconclusive; IL-1B inflam inh: -5; HT1080-NT tox: inconclusive; HT1080 IDH1KD tx: inconclusive; DT40 TDP1 no CPT: 21µM*; 12-LOX inh: inconclusive

How did Fc1ccc(C2Cn3nnc(-c4nc(-c5ccc(Br)cc5)no4)c3CO2)cc1 (stereo not drawn) do in these assays?
12-LOX inh: 43%

How did Cc1cc(N2CCN(C(=O)c3ccco3)CC2)n2ncnc2n1 do in these assays?
DT40 TDP1 CPT: -4%; IL-1B inflam inh: -12; HT1080-NT tox: 22%; HT1080 IDH1KD tx: 20%; DT40 TDP1 no CPT: -7%; 12-LOX inh: 0%

How did Cc1ccc(NC(=O)COC(=O)c2ccc(Cl)c(S(=O)(=O)N3CCCCCC3)c2)c(C)c1 do in these assays?
12-LOX inh: -22%
